Rows were chosen to be rich in hits. Some 2.5% of all compounds tested hit in one or more screens of this group.
MEKK3 PB1 HTS: raises or lowers MEK5 binding to the human MEKK3 PB1 domain | bead-based flow cytometry, Alexa488-MEK5 binding to MEKK3; actives lie on both sides; 0 = blocked by unlabeled MEK5, 100 = vehicle | actives 1.4% (n = 290,000) | Q99759 | binding response (% of control), % at 10 µM | AID 1529;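 active means binding response more than 3 SD above or below the average of its plate-row segment, actives on both sides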;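 further: Alexa488 bead fluorescence after subtracting the streptavidin-only scavenger bead signal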
Target sequence (Q99759 whole entry, looked up, the tested form may be a part): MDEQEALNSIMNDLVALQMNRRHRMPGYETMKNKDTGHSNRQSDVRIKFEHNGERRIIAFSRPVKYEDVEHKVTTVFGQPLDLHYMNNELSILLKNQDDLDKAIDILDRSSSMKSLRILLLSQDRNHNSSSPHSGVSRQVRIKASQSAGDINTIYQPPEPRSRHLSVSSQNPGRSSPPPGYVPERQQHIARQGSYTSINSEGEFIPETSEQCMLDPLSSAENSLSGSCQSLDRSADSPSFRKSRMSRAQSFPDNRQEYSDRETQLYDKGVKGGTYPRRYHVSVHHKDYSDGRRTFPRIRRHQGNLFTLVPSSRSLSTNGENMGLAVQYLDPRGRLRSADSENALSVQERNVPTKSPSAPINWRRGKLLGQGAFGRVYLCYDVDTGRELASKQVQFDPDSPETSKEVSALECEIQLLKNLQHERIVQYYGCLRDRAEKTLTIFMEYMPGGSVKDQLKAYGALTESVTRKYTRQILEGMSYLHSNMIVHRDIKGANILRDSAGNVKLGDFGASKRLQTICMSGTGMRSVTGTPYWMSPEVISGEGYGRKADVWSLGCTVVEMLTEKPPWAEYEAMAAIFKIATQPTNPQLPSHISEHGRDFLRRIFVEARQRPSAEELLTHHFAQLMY
GRK2 inh: human GRK2 inhibition via aptamer displacement; actives 0.59% (n = 330,000); inhibition of aptamer binding, % at 10 µM; bead flow cytometry, FAM-aptamer displacement from GRK2; AID 488847; P25098;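 active means inhibition of aptamer binding above 40%, roughly 3 SD of noise, on plates passing a quality check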;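 further: median bead fluorescence of bound FAM aptamer so fluorescent compounds give negative values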
MEKK2 WT-MEK5: raises or lowers MEK5 binding to wildtype human MEKK2 PB1 domain; Q9Y2U5; bead flow cytometry, Alexa488-MEK5 binding to MEKK2 WT; actives lie on both sides; binding response (% of control), % at 10 µM; actives 1.1% (n = 290,000); in the data active means binding response below about 67% or above about 130%
MEKK2 mut-MEK5: signal of MEK5 binding to mutant human MEKK2 PB1 domain; bead flow cytometry, Alexa488-MEK5 binding to MEKK2 mutant; actives 0.35% (n = 290,000); percent response, % at 10 µM; in the data active means percent response above about 24%, passing the limit was not always enough
The depositor's hits bear a star; . = no result shown; [ ] = remark or other dose.

SMILES	MEKK3 PB1 HTS	GRK2 inh	MEKK2 WT-MEK5	MEKK2 mut-MEK5
CC1Cn2c(nc3sc4c(c3c2=O)CC(C)(C)OC4)N1CCO (stereo not drawn)	107	1	110	6
CC(C)OCCCN1C(=O)c2[nH]nc(-c3ccccc3O)c2C1c1cccc(Cl)c1 (stereo not drawn)	138*	1	110	3
Cc1noc(C)c1CSCC(=O)Nc1nc2c(F)cc(F)cc2s1	.	3	.	.
O=S(=O)(c1ccccc1)N1N=C(c2ccccc2)CC1c1ccco1 (stereo not drawn)	93	2	87	-11
CCNC(=O)NC(=O)C(C)OC(=O)CCS(=O)(=O)c1ccc(C)cc1 (stereo not drawn)	97	0	94	-13
CCOCc1nnc(NC(=O)CS(=O)(=O)c2ccc(C)cc2)s1	80*[inhibitor]	0	77	-10
O=C(CC1SC(N2CCCC2)=NC1=O)Nc1ccc(C(=O)N2CCN(c3cccc(Cl)c3)CC2)cc1 (stereo not drawn)	.	2	.	.
COCCNc1nc(-c2cc(C)n(CCc3ccc(OC)cc3)c2C)cs1	80	0	-5.0*	41
C=CC[C@H](CC(=O)OC(C)(C)C)C(=O)OC[C@@H]1CCCN1C(=O)[C@H](CC=C)CC(=O)N[C@H](CO)Cc1ccccc1	.	0	.	.
CCN1C(=O)CCC(C(=O)O)C1c1ccc(OC)cc1 (stereo not drawn)	101	4	100	14
S=C(Nc1ccc(Cl)cc1)c1nc2ccccc2[nH]1	128*	4	110	0
CC1N(C)c2cc(NC(=O)c3ccco3)ccc2C1(C)C (stereo not drawn)	101	1	-7.0*	3
CC1(C(=O)OCC(=O)NNC(=O)COc2ccc(Cl)cc2)CC1(Cl)Cl (stereo not drawn)	.	0	.	.
CC(C)(C)OC(=O)N[C@@H](Cc1ccccc1)C(=O)NCC1CCC(C(=O)N[C@@H](CC(=O)O)C(=O)O)CC1 (stereo partly drawn)	101	10	100	-1
COC(=O)NNC(=O)COc1ccc(Br)c(C)c1	100	1	100	1
COc1ccc(C(=O)OCC(=O)c2c[nH]c3ccccc23)c(OC)c1	.	0	.	.
C/C(=N\NC(=S)NCc1ccccc1)c1ccc2ccccc2c1	101	98*	110	2
COC(=O)C(NC(=O)CCC(=O)N[C@@H](C(=O)OC)c1ccccc1)c1ccccc1 (stereo partly drawn)	103	0	97	3
COc1cc2ncnc(NCc3cccc(Cl)c3)c2cc1OC	107	2	138*	40
C=CCC[C@H](Cc1ccc(F)cc1)C(=O)OC[C@@H](NC(=O)[C@@H](CC=C)CC(=O)N[C@@H](CO)Cc1ccccc1)C(C)(C)C	.	49*	.	.
O=C1[C@@H]2[C@@H]3C[C@@H]([C@H]4ON=C(c5ccc(Cl)cc5)[C@@H]34)[C@@H]2C(=O)N1c1ccc2c(c1)OCO2	83	2	98	0
CC1CCCC(C)N1C(=O)c1ccc2c(c1)S(=O)(=O)c1ccccc1C2=O (stereo not drawn)	0.0*[inhibitor]	1	-12*[inhibitor]	-26
CC12CCC(C[N+](C)(C)C1)C2(C)C (stereo not drawn)	111	2	33*	91*
O=C(/C=C/c1ccc(F)cc1)Nc1nc2ccccc2[nH]1	208*	0	112	1
O=C1CSC(=S)N1c1cccnc1	86	3	89	-10
SMILES	MEKK3 PB1 HTS	GRK2 inh	MEKK2 WT-MEK5	MEKK2 mut-MEK5
CS(=O)(=O)Nc1cccc(C2=NN(S(C)(=O)=O)C(c3ccc4c(c3)OCO4)C2)c1 (stereo not drawn)	111	3	26*	29
O=C(C1CCCO1)N1CCN(C(=S)Nc2ccc(F)cc2)CC1 (stereo not drawn)	97	5	100	-2
CN1c2ccccc2C(O)=C(C(=S)Nc2ccc(Cl)cc2)S1(=O)=O	105	61*	95	2
C=CCSC1=N/C(=C\c2cccnc2)C(=O)N1c1ccc(OC)cc1	102	0	99	-1
CC(C)c1ccc(OCCCCN2CCCCC2)cc1	102	0	106	6
COC(=O)NNC(=O)c1ccc(C)c(Br)c1	78	80*	85	-5
COc1ccc(NC(=O)C(NS(=O)(=O)c2cccs2)C(C)C)cc1Cl (stereo not drawn)	102	3	99	4
CCS(=O)(=O)Nc1ccc(C2=NN(S(=O)(=O)CC)C(c3cccs3)C2)cc1 (stereo not drawn)	7.0*[inhibitor]	0	.	-32
Cc1ccc(NC(=O)Cn2nnc(C(=O)NCCc3ccccc3)c2N)c(C)c1	99	0	98	-2
CN1CCN(C(c2ccc(Cl)cc2)c2cc(Cl)c3cccnc3c2O)CC1 (stereo not drawn)	106	1	137*	28*
CN(CCOc1ccccc1)C(=O)c1ccc(N2CCCC2)c([N+](=O)[O-])c1	100	0	94	-4
CCOc1cccc2sc(N(CCN(C)C)C(=O)c3cc4ccccc4cc3OC)nc12	101	0	149*	19
O=C(Nc1ccccc1C(=O)N/N=C/c1ccc(O)cc1)c1ccccc1	100	2	98	-9
CCN(CC)CCN(C(=O)/C=C/c1cccs1)c1nc2ccc(C)cc2s1	105	0	160*	17
CCOc1cccc2sc(N(CCCN(C)C)C(=O)c3ccc(S(=O)(=O)N(C)Cc4ccccc4)cc3)nc12	111	0	233*	62*
CCN(CC)CCNC(=O)C(=O)NCC1OCCN1S(=O)(=O)c1ccc(Cl)cc1 (stereo not drawn)	102	0	142*	18
Cc1nnc(N2CCOCC2)c2nn(-c3cccc(Cl)c3)c(C)c12	122	0	80	85*
CCN1CCN(C(c2cccc(OC)c2OC)c2nnnn2Cc2ccco2)CC1 (stereo not drawn)	99	1	89	-7
O=C1/C(=C/C=C/c2ccco2)SC(=S)N1c1ccc(O)cc1	87	16	62*[inhibitor]	-22
COc1cc(OC)cc(C(=O)NCC(C)NC(=O)c2cc(OC)cc(OC)c2)c1 (stereo not drawn)	.	0	.	.
CC(=O)Nc1ccc2nc(NC(=O)c3ccc([N+](=O)[O-])s3)sc2c1	97	87*	96	-1
O=C(Nc1ccccc1)Nc1n[nH]c2nnc(-c3ccccc3)c(-c3ccccc3)c12	102	1	99	3
Cc1cc(-c2nnc(SCC(=O)Nc3c(C)cccc3C)n2N)n[nH]1	96	2	95	0
O=C(c1cccc(-n2cccc2)c1)N1CCN(S(=O)(=O)c2ccccc2)CC1	.	81*	.	.
O=C(c1ccco1)N1c2ccccc2Sc2ccccc21	98	2	97	1

Screening results deposited in PubChem by NMMLSC.
